# Test results: the supplement of paper PMC12282887
# ± gives the standard deviation of the averaged measurements.
# System: E. coli BW25113 marRABp lux reporter
# Test: promoter activity interaction Z-score (Lux/OD deviation from empty-vector control); higher = stronger promoter induction by the compound
# Method: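 E. coli BW25113 (wild type or ΔmarA/ΔsoxS/Δrob) carrying pTU175 luxCDABE promoter reporters was grown in LB in 384-well plates at 37°C with each of 94 compounds at 4 two-fold concentrations, in biological duplicates. Luminescence and OD600 were read every 30 min for 12 h and integrated as AUC over 8 h (0-8 h WT, 1-9 h mutants). Lux AUC was divided by OD AUC; the interaction score is the residual of a Huber robust fit of each promoter against the empty-vector control, then Z-transformed per promoter.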
SMILES,"promoter activity interaction Z-score (19 µg/ml, genetic background: wild type)","promoter activity interaction Z-score (19 µg/ml, genetic background: ΔmarA)","promoter activity interaction Z-score (19 µg/ml, genetic background: Δrob)","promoter activity interaction Z-score (19 µg/ml, genetic background: ΔsoxS)","promoter activity interaction Z-score (38 µg/ml, genetic background: wild type)","promoter activity interaction Z-score (38 µg/ml, genetic background: ΔmarA)","promoter activity interaction Z-score (38 µg/ml, genetic background: Δrob)","promoter activity interaction Z-score (38 µg/ml, genetic background: ΔsoxS)","promoter activity interaction Z-score (76.1 µg/ml, genetic background: wild type)","promoter activity interaction Z-score (76.1 µg/ml, genetic background: ΔmarA)","promoter activity interaction Z-score (76.1 µg/ml, genetic background: Δrob)","promoter activity interaction Z-score (76.1 µg/ml, genetic background: ΔsoxS)","promoter activity interaction Z-score (152.1 µg/ml, genetic background: wild type)","promoter activity interaction Z-score (152.1 µg/ml, genetic background: ΔmarA)","promoter activity interaction Z-score (152.1 µg/ml, genetic background: Δrob)","promoter activity interaction Z-score (152.1 µg/ml, genetic background: ΔsoxS)","promoter activity interaction Z-score (22.7 µg/ml, genetic background: wild type)","promoter activity interaction Z-score (22.7 µg/ml, genetic background: ΔmarA)","promoter activity interaction Z-score (22.7 µg/ml, genetic background: Δrob)","promoter activity interaction Z-score (22.7 µg/ml, genetic background: ΔsoxS)","promoter activity interaction Z-score (45.3 µg/ml, genetic background: wild type)","promoter activity interaction Z-score (45.3 µg/ml, genetic background: ΔmarA)","promoter activity interaction Z-score (45.3 µg/ml, genetic background: Δrob)","promoter activity interaction Z-score (45.3 µg/ml, genetic background: ΔsoxS)","promoter activity interaction Z-score (90.6 µg/ml, genetic background: wild type)","promoter activity interaction Z-score (90.6 µg/ml, genetic background: ΔmarA)","promoter activity interaction Z-score (90.6 µg/ml, genetic background: Δrob)","promoter activity interaction Z-score (90.6 µg/ml, genetic background: ΔsoxS)","promoter activity interaction Z-score (181.2 µg/ml, genetic background: wild type)","promoter activity interaction Z-score (181.2 µg/ml, genetic background: ΔmarA)","promoter activity interaction Z-score (181.2 µg/ml, genetic background: Δrob)","promoter activity interaction Z-score (181.2 µg/ml, genetic background: ΔsoxS)"
COc1cc(C=O)ccc1O [Vanillin],-0.156 ± 0.018,-0.451 ± 0.34,0.0366 ± 0.23,-0.21 ± 0.21,0.304 ± 0.065,0.0122 ± 0.2,0.119 ± 0.4,-0.0492 ± 0.056,0.913 ± 0.07,0.599 ± 0.31,0.595 ± 0.066,0.224 ± 0.12,1.28 ± 0.41,1.702 ± 0.0098,1.077 ± 0.0082,0.812 ± 0.084,,,,,,,,,,,,,,,,
C[C@]12CCC(=O)C=C1CC[C@@H]1[C@@H]2[C@@H](O)C[C@@]2(C)[C@H]1CC[C@]2(O)C(=O)CO [Hydrocortisone],,,,,,,,,,,,,,,,,-0.21 ± 0.0069,-0.342 ± 0.029,-0.0926 ± 0.12,-0.27 ± 0.066,-0.258 ± 0.11,-0.377 ± 0.024,-0.12 ± 0.044,-0.15 ± 0.019,-0.225 ± 0.18,-0.395 ± 0.011,-0.23 ± 0.18,-0.551 ± 0.19,-0.465 ± 0.21,-0.467 ± 0.023,-0.34 ± 0.16,-0.371 ± 0.24
